Measured values from PMC5540273 (PLoS ONE, 2017).

Columns and labels:
Settings in all cases: concentration: 1 μM,replicates: in singlicate; n = 1
[1] = tested on: T1, IKK-alpha
T1 construct: gene CHUK

[2] = tested on: T2, IKK-beta
T2 construct: gene IKBKB

[3] = tested on: T3, IKK-epsilon
T3 construct: gene IKBKE

[4] = tested on: INSRR
[5] = tested on: INSR
[6] = tested on: IRAK1
[7] = tested on: IRAK3
[8] = tested on: IRAK4
[9] = tested on: ITK
[10] = tested on: JAK1(JH1domain-catalytic)
[11] = tested on: JAK1(JH2domain-pseudokinase)
[12] = tested on: JAK2(JH1domain-catalytic)
[13] = tested on: JAK3(JH1domain-catalytic)
[14] = tested on: T4, JNK1
T4 construct: gene MAPK8

[15] = tested on: T5, JNK2
T5 construct: gene MAPK9

[16] = tested on: T6, JNK3
T6 construct: gene MAPK10

[17] = tested on: KIT-autoinhibited
[18] = tested on: KIT
[19] = tested on: LATS1
[20] = tested on: LATS2
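Further: KINOMEscan kinase panel screen.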

| Compound | %Inh [1] | %Inh [2] | %Inh [3] | %Inh [4] | %Inh [5] | %Inh [6] | %Inh [7] | %Inh [8] | %Inh [9] | %Inh [10] | %Inh [11] | %Inh [12] | %Inh [13] | %Inh [14] | %Inh [15] | %Inh [16] | %Inh [17] | %Inh [18] | %Inh [19] | %Inh [20] |
| --- | --- | --- | --- | --- | --- | --- | --- | --- | --- | --- | --- | --- | --- | --- | --- | --- | --- | --- | --- | --- |
| COC(=O)c1cccc(NC(=O)NC2CCN(c3ccnc(NCc4ccc(F)cc4)n3)CC2)c1 [GSK1379860] | 26% | 8% | 0% | 0% | 0% | 0% | 0% | 12% | 15% | 8% | 0% | 6% | 0% | 7% | 23% | 3% | 0% | 7% | 0% | 0% |
| CN(c1ccc2c(c1)nc(NCc1ccc(F)cc1)n2C)c1ccnc(Nc2ccc(CS(C)(=O)=O)cc2)n1.Cl [GW813244] | 15% | 0% | 0% | 15% | 27% | 49% | 1% | 0% | 0% | 38% | 56% | 54% | 100% | 42% | 39% | 0% | 69% | 99.9% | 10% | 0% |
| Cc1cccc(-c2nc(Nc3ccncc3)c3sccc3n2)n1 [GW869641] | 32% | 22% | 0% | 5% | 31% | 18% | 0% | 0% | 12% | 0% | 90.2% | 67% | 57% | 46% | 85% | 94.6% | 21% | 22% | 11% | 33% |
| O=C(Nc1cccc(C(F)(F)F)c1)c1cccc(Oc2ccc3nccn3n2)c1 | 0% | 0% | 0% | 22% | 2% | 25% | 0% | 13% | 21% | 2% | 10% | 30% | 8% | 21% | 0% | 10% | 44% | 99.9% | 0% | 0% |
| COc1cc2ncn(-c3cc(OCC4CCCCC4)c(C(N)=O)s3)c2cc1OC [GSK204559] | 0% | 2% | 0% | 0% | 14% | 0% | 12% | 9% | 13% | 0% | 0% | 0% | 0% | 20% | 27% | 19% | 0% | 31% | 0% | 7% |
| Cn1ccc2ncnc(Oc3ccc(NC(=O)Nc4cnn(C(C)(C)C)c4)c(Cl)c3)c21 | 29% | 17% | 10% | 3% | 11% | 43% | 0% | 20% | 2% | 6% | 0% | 11% | 15% | 2% | 10% | 0% | 35% | 99.8% | 100% | 2% |
| CC(C(=O)NC1CCN(c2ccnc(Nc3ccc(F)cc3)n2)C1)c1ccc(Cl)cc1 (stereo not shown) [GSK1379713] | 0% | 0% | 0% | 10% | 0% | 0% | 0% | 0% | 10% | 5% | 0% | 7% | 0% | 2% | 0% | 0% | 0% | 10% | 0% | 0% |
| CN1CCN(CCCNc2nccc(-c3c(-c4ccc(F)cc4)nn4cc(C(N)=O)ccc34)n2)CC1 [GW622475] | 0% | 0% | 39% | 0% | 2% | 29% | 0% | 11% | 10% | 5% | 0% | 0% | 0% | 92.1% | 99.6% | 99.6% | 2% | 66% | 0% | 7% |
| Cc1ccn2nc(-c3ccc(F)cc3)c(-c3ccncc3)c2c1.Cl [GW457859] | 0% | 0% | 16% | 0% | 0% | 13% | 0% | 0% | 0% | 16% | 75% | 50% | 0% | 43% | 91.4% | 93.4% | 0% | 26% | 2% | 0% |
| C[C@@H](Oc1cc(-n2cnc3cc(-c4cnn(C)c4)ccc32)sc1C(N)=O)c1ccccc1Cl [GSK580432] | 0% | 8% | 4% | 1% | 0% | 45% | 34% | 25% | 23% | 0% | 0% | 86% | 96.9% | 0% | 31% | 16% | 0% | 96.4% | 0% | 2% |
| Cn1ccc2ncnc(Oc3ccc(NC(=O)Nc4cccc(C(F)(F)F)c4)c(F)c3)c21 | 44% | 0% | 0% | 6% | 2% | 0% | 0% | 0% | 3% | 11% | 7% | 6% | 29% | 11% | 0% | 0% | 75% | 100% | 15% | 0% |
| C[C@@H]1CCN(C(=O)N2CCCC2)C[C@@H]1N(C)c1ncnc2[nH]ccc12 | 23% | 19% | 17% | 12% | 0% | 6% | 8% | 0% | 0% | 99.6% | 31% | 100% | 99.6% | 14% | 8% | 3% | 23% | 0% | 0% | 10% |
| C[C@@H](Oc1cc(-n2cnc3cc(-c4ccncc4)ccc32)sc1C(N)=O)c1ccccc1Cl [GSK479719] | 37% | 50% | 0% | 0% | 0% | 48% | 0% | 26% | 11% | 0% | 0% | 58% | 48% | 7% | 10% | 11% | 0% | 64% | 10% | 0% |
| Cn1ccc2ncnc(Oc3ccc(NC(=O)Nc4cccc(C(F)(F)F)c4)c(Cl)c3)c21 | 53% | 19% | 6% | 0% | 16% | 0% | 0% | 0% | 1% | 0% | 45% | 11% | 25% | 9% | 0% | 0% | 37% | 100% | 9% | 0% |
| COc1cc2c(Nc3ccc(NC(=O)c4ccccc4)cc3)ncnc2cc1OCCCN1CCOCC1 [GSK301329] | 0% | 4% | 0% | 0% | 0% | 5% | 26% | 11% | 26% | 0% | 0% | 0% | 0% | 0% | 19% | 12% | 41% | 99.1% | 0% | 0% |
| Cc1ccc(Nc2ccnc(Nc3ccc4c(c3)CS(=O)(=O)C4)n2)cc1O.Cl [GW579362] | 62% | 87% | 91% | 22% | 53% | 99.1% | 91% | 87% | 38% | 92.4% | 99.1% | 99.1% | 98.2% | 98.4% | 87% | 95.1% | 41% | 99.8% | 0% | 21% |
| Cc1cccc2c(-c3ccncc3)c(-c3ccc(F)cc3)nn12.Cl [GW461487] | 0% | 0% | 21% | 0% | 0% | 9% | 0% | 0% | 5% | 8% | 19% | 0% | 0% | 48% | 90% | 94% | 0% | 4% | 0% | 13% |
| CC(C)S(=O)(=O)N1CCN(Cc2ccc3c(c2)nc(NC(=O)c2ccsc2)n3C[C@H](O)c2ccccc2)CC1 [GW635815] | 20% | 13% | 52% | 27% | 67% | 90% | 49% | 80% | 97.6% | 5% | 0% | 77% | 54% | 19% | 10% | 15% | 20% | 87% | 0% | 0% |
| CS(=O)(=O)Nc1ccc(-c2ccnc3[nH]ccc23)cc1 [GSK993273] | 89% | 99.1% | 34% | 0% | 0% | 61% | 49% | 24% | 13% | 70% | 9% | 97.7% | 97.1% | 49% | 27% | 28% | 0% | 59% | 42% | 82% |
| Cl.Cl.NC[C@H](CC1CCCCC1)NC(=O)c1ccc(-c2ccnc3[nH]ccc23)s1 [GSK1581428] | 31% | 72% | 31% | 100% | 5% | 57% | 13% | 6% | 5% | 56% | 0% | 97.2% | 99.7% | 18% | 11% | 8% | 0% | 65% | 89% | 95.3% |
